Results as given in the supplement of paper PMC11732987, “Enantioselective OTUD7B fragment discovery through chemoproteomics screening and high-throughput optimisation” (Communications Chemistry, 2025).

Tests used:
Assay in all cases: log2 ratio of Biotin-Ahx-Ub-VS probe labelling (fragment/DMSO); higher = less target engagement (more negative = stronger competition), active = hit call of the paper (q ≤ 0.05, log2 ratio ≤ -1)
Details in all cases: compound concentration: 200 uM; treatment time: 3 h
ALG13 = target: T1, ALG13 (UniProt Q9NP73)
T1 sequence (whole entry): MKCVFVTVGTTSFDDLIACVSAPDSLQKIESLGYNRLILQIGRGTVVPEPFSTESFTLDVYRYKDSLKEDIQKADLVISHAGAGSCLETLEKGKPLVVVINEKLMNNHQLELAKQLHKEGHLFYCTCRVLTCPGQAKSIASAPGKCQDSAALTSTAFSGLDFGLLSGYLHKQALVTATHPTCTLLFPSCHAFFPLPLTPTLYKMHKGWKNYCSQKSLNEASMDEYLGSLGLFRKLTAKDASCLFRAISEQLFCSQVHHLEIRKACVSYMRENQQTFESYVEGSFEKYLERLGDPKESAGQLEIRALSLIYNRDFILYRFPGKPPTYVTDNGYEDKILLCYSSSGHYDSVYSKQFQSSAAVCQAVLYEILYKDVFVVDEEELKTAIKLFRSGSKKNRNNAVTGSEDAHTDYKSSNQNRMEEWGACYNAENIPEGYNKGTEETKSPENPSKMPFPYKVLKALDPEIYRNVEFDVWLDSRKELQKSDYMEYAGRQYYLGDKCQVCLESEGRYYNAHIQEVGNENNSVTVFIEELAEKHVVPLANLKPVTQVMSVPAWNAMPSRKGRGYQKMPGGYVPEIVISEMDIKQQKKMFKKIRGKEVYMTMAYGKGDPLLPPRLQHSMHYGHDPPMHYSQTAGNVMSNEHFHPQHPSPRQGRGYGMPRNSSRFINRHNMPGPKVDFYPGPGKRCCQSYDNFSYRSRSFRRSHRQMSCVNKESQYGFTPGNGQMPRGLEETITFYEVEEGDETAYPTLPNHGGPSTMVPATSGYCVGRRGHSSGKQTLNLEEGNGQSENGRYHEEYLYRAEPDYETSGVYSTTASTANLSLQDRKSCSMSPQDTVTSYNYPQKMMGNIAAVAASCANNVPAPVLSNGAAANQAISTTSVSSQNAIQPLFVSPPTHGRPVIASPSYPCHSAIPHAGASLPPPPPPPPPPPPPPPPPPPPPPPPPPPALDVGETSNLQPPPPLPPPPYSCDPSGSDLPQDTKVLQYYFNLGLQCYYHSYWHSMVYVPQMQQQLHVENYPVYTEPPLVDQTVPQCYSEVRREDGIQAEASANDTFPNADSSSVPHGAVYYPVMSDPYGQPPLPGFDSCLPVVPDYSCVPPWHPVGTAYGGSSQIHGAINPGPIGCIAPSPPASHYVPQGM
Procedure, shortened: (§1)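 HEK293T lysate, 495 µg per sample in Tris/CHAPS/IGEPAL buffer with protease inhibitors, was treated in triplicate with fragment at 200 µM or vehicle for 3 h and then with Biotin-Ahx-Ub-VS at 0.5 µM final for 1 h. Labelled DUBs were NeutrAvidin-enriched, digested with LysC and trypsin, and run by diaPASEF LC-MS/MS. Spectronaut label-free quantities were global-median-normalised, and values are average log2 fragment/vehicle ratios by unpaired t-test on proteins with ≥2 unique peptides.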

ATXN3 = ATXN3 (UniProt P54252)
ATXN3, sequence (P54252 whole entry): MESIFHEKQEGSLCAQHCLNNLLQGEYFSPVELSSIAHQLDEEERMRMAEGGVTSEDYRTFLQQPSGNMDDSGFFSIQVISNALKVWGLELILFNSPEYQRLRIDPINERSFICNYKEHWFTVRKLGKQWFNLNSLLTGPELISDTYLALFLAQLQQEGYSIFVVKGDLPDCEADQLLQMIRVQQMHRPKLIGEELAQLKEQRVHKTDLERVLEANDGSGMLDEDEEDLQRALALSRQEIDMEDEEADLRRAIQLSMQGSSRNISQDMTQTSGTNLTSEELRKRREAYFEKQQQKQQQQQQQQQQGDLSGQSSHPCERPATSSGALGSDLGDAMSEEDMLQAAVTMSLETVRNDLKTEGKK
Procedure, shortened: as §1

BAP1 = target: T2, BAP1 (UniProt Q92560)
T2 sequence (whole entry): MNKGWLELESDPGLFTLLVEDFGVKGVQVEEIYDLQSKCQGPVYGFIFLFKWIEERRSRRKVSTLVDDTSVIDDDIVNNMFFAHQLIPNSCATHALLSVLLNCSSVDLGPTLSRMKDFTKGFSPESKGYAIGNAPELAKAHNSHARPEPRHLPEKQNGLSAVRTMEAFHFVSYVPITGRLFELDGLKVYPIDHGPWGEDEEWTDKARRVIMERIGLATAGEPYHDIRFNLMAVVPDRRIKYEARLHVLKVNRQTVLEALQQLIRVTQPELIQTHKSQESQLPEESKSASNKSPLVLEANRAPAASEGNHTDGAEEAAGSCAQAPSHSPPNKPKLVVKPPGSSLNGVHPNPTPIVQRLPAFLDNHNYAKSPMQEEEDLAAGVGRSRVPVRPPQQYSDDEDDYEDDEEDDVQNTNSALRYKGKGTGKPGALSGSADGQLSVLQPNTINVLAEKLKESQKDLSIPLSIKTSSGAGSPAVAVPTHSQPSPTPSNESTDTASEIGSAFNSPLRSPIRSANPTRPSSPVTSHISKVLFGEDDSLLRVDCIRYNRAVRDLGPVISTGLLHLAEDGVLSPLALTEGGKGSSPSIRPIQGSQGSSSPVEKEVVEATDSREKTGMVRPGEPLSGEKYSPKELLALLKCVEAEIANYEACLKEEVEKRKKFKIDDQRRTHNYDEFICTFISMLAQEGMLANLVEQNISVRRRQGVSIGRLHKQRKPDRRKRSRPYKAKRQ
Procedure, shortened: as §1

EIF3F = EIF3F (UniProt O00303)
EIF3F, sequence (O00303 whole entry): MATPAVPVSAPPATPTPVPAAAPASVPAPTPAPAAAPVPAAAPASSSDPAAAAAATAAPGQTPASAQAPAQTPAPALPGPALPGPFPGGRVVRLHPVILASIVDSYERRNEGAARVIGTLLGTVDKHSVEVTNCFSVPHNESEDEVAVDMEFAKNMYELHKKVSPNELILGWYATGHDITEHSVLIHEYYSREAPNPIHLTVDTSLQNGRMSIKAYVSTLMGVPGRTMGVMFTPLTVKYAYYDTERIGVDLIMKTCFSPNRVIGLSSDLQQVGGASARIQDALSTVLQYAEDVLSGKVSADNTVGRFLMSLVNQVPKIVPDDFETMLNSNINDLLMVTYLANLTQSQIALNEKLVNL
Procedure, shortened: as §1

EIF3H = EIF3H (UniProt O15372)
EIF3H, sequence (O15372 whole entry): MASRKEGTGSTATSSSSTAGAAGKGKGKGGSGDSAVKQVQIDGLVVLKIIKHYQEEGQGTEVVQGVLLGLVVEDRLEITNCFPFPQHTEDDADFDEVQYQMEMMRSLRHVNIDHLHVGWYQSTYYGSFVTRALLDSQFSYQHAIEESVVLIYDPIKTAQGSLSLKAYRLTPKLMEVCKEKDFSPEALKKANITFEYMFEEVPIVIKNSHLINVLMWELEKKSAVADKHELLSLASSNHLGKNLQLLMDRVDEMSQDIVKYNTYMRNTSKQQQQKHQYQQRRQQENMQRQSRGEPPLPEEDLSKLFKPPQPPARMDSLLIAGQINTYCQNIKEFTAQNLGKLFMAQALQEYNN
Procedure, shortened: as §1

FAM105A = target: T3, FAM105A (UniProt Q9NUU6)
T3 sequence (whole entry): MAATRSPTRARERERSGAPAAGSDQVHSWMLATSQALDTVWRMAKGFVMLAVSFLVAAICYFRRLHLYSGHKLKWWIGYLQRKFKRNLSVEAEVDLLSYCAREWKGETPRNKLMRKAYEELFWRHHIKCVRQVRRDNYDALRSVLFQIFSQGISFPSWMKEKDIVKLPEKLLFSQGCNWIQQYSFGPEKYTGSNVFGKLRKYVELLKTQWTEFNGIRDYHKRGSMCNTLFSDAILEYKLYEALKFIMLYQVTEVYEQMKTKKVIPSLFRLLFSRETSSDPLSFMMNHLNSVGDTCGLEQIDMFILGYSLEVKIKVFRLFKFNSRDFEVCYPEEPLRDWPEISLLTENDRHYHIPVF
Procedure, shortened: as §1

OTUB1 = OTUB1 (UniProt Q96FW1)
OTUB1, sequence (Q96FW1 whole entry): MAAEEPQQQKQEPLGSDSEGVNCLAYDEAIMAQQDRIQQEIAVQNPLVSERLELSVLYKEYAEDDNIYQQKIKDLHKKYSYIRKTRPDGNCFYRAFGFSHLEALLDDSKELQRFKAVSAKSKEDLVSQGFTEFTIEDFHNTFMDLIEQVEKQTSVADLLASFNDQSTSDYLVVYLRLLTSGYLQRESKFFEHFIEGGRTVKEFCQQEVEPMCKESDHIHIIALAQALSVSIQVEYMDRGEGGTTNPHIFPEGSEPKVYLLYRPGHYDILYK
Procedure, shortened: as §1

OTUD4 = target: T4, OTUD4 (UniProt Q01804)
T4 sequence (whole entry): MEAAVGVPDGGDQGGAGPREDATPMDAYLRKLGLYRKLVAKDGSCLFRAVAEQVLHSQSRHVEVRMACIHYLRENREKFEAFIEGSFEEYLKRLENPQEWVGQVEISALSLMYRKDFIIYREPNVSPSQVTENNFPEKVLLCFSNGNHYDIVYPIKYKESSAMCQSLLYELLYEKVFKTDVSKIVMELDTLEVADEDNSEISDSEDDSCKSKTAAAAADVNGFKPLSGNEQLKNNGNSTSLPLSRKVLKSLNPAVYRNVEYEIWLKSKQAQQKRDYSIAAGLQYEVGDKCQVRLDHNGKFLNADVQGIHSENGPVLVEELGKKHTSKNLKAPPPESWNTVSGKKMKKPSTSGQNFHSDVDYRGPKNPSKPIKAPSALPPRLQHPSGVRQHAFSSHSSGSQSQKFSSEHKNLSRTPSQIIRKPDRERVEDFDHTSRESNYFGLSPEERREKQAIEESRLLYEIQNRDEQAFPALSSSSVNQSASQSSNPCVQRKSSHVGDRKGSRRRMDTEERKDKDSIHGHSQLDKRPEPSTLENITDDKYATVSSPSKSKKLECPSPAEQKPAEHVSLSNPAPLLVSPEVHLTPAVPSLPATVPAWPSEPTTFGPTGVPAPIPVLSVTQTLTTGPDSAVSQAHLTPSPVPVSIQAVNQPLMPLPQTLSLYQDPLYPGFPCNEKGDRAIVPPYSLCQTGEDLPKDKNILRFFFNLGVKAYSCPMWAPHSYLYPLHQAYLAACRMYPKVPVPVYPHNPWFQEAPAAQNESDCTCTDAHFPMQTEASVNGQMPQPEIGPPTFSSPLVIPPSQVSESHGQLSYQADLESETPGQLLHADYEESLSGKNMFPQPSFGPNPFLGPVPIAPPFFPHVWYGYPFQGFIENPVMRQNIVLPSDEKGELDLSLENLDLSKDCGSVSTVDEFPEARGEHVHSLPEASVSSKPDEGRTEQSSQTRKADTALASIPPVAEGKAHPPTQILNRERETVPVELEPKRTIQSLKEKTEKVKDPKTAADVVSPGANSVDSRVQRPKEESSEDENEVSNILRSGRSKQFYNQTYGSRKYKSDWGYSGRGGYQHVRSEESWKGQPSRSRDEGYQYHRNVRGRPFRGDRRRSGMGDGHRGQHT
Procedure, shortened: as §1

OTUD5 = target: T5, OTUD5 (UniProt Q96G74)
T5 sequence (whole entry): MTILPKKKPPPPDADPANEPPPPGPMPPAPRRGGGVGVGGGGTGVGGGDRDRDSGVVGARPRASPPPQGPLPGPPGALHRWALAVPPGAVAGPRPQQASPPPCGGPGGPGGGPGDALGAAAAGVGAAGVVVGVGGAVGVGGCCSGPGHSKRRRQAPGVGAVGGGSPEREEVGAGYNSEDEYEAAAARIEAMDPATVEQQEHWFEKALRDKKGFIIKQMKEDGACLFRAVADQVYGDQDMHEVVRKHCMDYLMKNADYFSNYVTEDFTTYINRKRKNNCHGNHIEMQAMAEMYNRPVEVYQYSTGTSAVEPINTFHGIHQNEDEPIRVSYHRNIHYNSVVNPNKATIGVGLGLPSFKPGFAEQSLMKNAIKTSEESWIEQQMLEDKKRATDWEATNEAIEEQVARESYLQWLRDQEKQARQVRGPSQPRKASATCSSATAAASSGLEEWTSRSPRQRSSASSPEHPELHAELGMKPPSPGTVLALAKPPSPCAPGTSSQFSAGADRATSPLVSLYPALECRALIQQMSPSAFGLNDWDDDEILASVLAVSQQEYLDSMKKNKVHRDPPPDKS
Procedure, shortened: as §1

Measured: log2 ratio of Biotin-Ahx-Ub-VS probe labelling

Cc1cnc2[nH]cc(CCNC(=O)CCl)c2c1
active: BAP1 -1
inactive: ALG13 -0.0473 | ATXN3 -0.0726 | EIF3F -0.228 | EIF3H 0.13 | FAM105A -0.55 | OTUB1 0.0416 | OTUD4 -0.139 | OTUD5 -0.26
